Assay outcomes from PubChem.
LASV entry inh: blocks Lassa virus binding to or entry into cells | Potency, µM (top dose mostly 37.9 µM), for the others: at the top dose activity change, negative = inhibition, hits mostly inhibitors | actives 1.2% (n = 300,000) | Lassa virus pseudotype entry inhibition, cell reporter | AID 540256; calls by dose curve; tested in HEK293 cells; note: potency is the fitted concentration of half-maximal effect; % is set by controls: 0 for no effect and ±100 for the full control effect; nearly all actives have a fitted effect of over 50% in size
CHX counter: affects cycloheximide protein synthesis inhibition readout, counter-screen. AID 2314. actives 12% (n = 300,000). max response, %. cell reporter, cycloheximide protein synthesis inhibition counterscreen; in the data active = max response mostly above about 13%, no sharp cut-off; inactive = mostly below about 14%; note: read at 38.3 µM for the half of the compounds with a filed dose; 0% is about no effect
MARV entry inh: blocks Marburg virus binding to or entry into cells | Marburg virus pseudotyped entry inhibition, cell reporter | Potency, µM (doses to about 37.8 µM), for inactives: top-dose activity change, negative = inhibition, most hits filed as inhibitors | actives 1.8% (n = 300,000) | AID 540276; calls by dose curve; tested in HEK293 cells; note: potency is the fitted concentration of half-maximal effect; % is set by controls: 0 for no effect and ±100 for the full control effect
Shiga toxin inh: inhibitors of Shiga toxin in Vero cells; Vero cells, Shiga toxin protein synthesis inhibition reporter; inhibition, % at 38.7 µM; actives 9.2% (n = 290,000); in the data active = inhibition mostly above about 28%, no sharp cut-off; inactive = mostly below about 43%; note: 0% is about no effect
Starred values were filed as active, the others as inactive; ? = inconclusive; . = no result shown; [ ] = remark or other dose. Compounds with a hit are over-represented: about 12% of the library has one in this group of screens.

SMILES	LASV entry inh	CHX counter	MARV entry inh	Shiga toxin inh
O=C(NC1CCCCCC1)c1ccc(OCC2CCCO2)cc1 (centres undefined)	?	23.6*	?	59.4*
CCN(CC)CCNC(=O)C(=O)NCC(c1ccc2c(c1)OCO2)N1CCOCC1 (centres undefined)	18.3%[46.1 µM]	.	.	.
CCCCCn1nc(C)c(/C=N\NC(=O)c2cc(C)oc2C)c1C	-6.0%	17.6*	1.7%	43.6*
COc1ccc(C2C=C(C34CC5CC(CC(C5)C3)C4)NC(=S)N2)cc1 (centres undefined)	?	-1.9	14.6µM*	-4.4
Cc1ccc(Nc2nnc(-c3ccccc3N)o2)cc1C	8.9%[46.1 µM]	26.4*	?	41.2*
O=C(O)c1cccc(COc2ccccc2Cl)c1	0.517µM*	13.6*	0.411µM*	18.8*
Cc1cc(C(=O)N=Nc2c(O)n(C)c3ccccc23)c(C)o1	4.1%	27.4*	8.4%	-4.6
CSc1ccc(CNC(=O)c2ccc3c(c2)N(C)C(=O)C2CCCCN32)cc1 (centres undefined)	29.1%[46.1 µM]	.	.	.
COc1ccccc1-c1nnc(SCc2ccccn2)n1C	20.7%[14.3 µM]	7.5	9.4%	1.3
Cc1ccc(C(=O)Nc2nnc(COc3ccccc3)s2)cc1	13.0%[46.1 µM]	-1.6	1.2%[46.1 µM]	-8.5
CCOc1ccccc1N1CC(C(=O)Nc2cc(Cl)ccc2C)CC1=O (centres undefined)	9.8%	-12.6	-18.7%[46.1 µM]	5.9
CCOc1ccccc1NC(=O)C(Sc1ccccc1)c1ccccc1 (centres undefined)	12.6µM*	0.5	?	-12.3
NS(=O)(=O)c1ccc(NC(=O)COC(=O)COc2ccc(Br)cc2)cc1	.	-1.9	.	-10.4
O=C(c1ccc2nc(Cc3cccc(Cl)c3)oc2c1)N1CCOCC1	-18.0%	58.9*	34.0%	68.9*
O=C(N/N=C\c1cccc(F)c1)c1ccc(-c2ccccc2)cc1	-1.8%[46.1 µM]	21.1*	0.2%[46.1 µM]	26.1
C/C(=N\NC(=O)c1ccncc1)c1ccc(N(C)C)cc1	6.0%	13.6	?	7.1
N#C/C(=C\c1ccc(N2CCCC2)c([N+](=O)[O-])c1)c1nc2ccccc2[nH]1	16.8%	49.8*	-16.8%	111.5*
CN1CCN(CC#CCOc2ccc(Cl)cc2)CC1	.	20.8*	.	.
Cc1cc(CC(C)C)n(-c2nc3ccccc3c(=O)n2OCC(N)=O)n1	20.2%	25.7*	6.9%	104.2*
CC1(C)CC2(CC(c3ccccc3F)c3ccc(O)c(O)c3O2)NC(=S)N1 (centres undefined)	?	1.5	-3.5%[46.1 µM]	16.8
Cc1ccc(C(=O)N/C(=C\c2ccc(Cl)cc2)C(=O)NC2CCCCC2)cc1	-8.7%[46.1 µM]	.	.	.
O=C(CSc1nnc2ccccn12)Nc1cccc(-c2nc3ccccc3s2)c1	?	15.5	?	39.4*
Cc1cc(C(C)(C)C)ccc1NC(=O)CC(C)(C)CC(=O)O	17.5%	49.0*	?	82.1*
CCc1ccc(C(=O)/C=C/Nc2ccc(S(=O)(=O)Nc3cnc4ccccc4n3)cc2)cc1	8.9%[46.1 µM]	13.7	-7.5%[46.1 µM]	-2.6
Cc1ccc(NC(=O)c2ccnc(C(C)(C)C)c2)cc1	?	16.5*	6.6%	70.8*
SMILES	LASV entry inh	CHX counter	MARV entry inh	Shiga toxin inh
CC(=O)c1ccc(NC(=O)c2ccc3c(c2)N(Cc2cccc(Cl)c2)C(=O)c2ccccc2S3(=O)=O)cc1	5.5%[46.1 µM]	.	?	.
CC1=C/C(=N\OS(=O)(=O)c2ccccc2)C(C)=CC1=O	?	8.3*	?	17.5
CNc1ccc(-c2nc3ccccc3s2)cc1	.	-17.6	.	-8.4
Cc1ccc(C(=O)NC(=S)Nc2ccccc2C(F)(F)F)cc1	12.7%	14.0	3.5%	71.0
C[C@H](NC(=O)c1ccccc1Cl)C(=O)OCC(=O)N1CC2(C)CC1CC(C)(C)C2 (some centres undefined)	20.8%	12.1*	0.7%	8.2
O=C(OCc1nc2ccccc2s1)c1ccc(Br)o1	?	28.2*	?	80.2*
O=C(NNc1c2ccccc2nc2ccccc12)c1ccccc1O	?	24.9*	?	27.4
O=C(Nc1ccc(N2CCOCC2)cc1)c1ccc(Br)o1	?	28.0*	?	79.0*
COc1ccccc1C(=O)Nc1nnc(-c2ccccc2)s1	.	34.9*	.	.
Cc1ccc(C(=O)Nc2ccccc2SCC2CSc3nc4ccccc4c(=O)n32)cc1 (centres undefined)	7.08µM*	-2.6	3.16µM*	7.4
N/C(=N\OC(=O)c1ccc(Cl)c(Cl)c1)c1cccc(CSc2ccccn2)c1	22.6%	29.0*	?	61.6*
CCCCOC(=O)c1cccc(NC(=O)/C=C/c2ccccc2Cl)c1	-27.7%[46.1 µM]	.	.	.
Cc1ccsc1/C=N/n1cnc2sc(C)c(C)c2c1=O	0.5%	16.4*	17.7%	31.7
C=C(C)CSc1nnc([C@@H]2CCCN2)o1	4.8%	-2.1	-11.4%	8.2
CCC1(C)Cc2c(sc3nc(NC)n(C)c(=O)c23)CO1 (centres undefined)	18.1%	67.2*	26.0%	27.2
COc1ccc(-c2nc(S(=O)(=O)c3ccc(Cl)cc3)c(N3CCCCCC3)o2)cc1	-7.5%[46.1 µM]	.	4.2%[46.1 µM]	.
CCc1ccccc1Nc1ccc(C(=O)O)cc1N	9.1%	36.7*	?	69.2*
O=C(NCCCCc1ccccc1)c1ccccc1F	.	16.6*	.	18.8
Cc1cccc2nc(CSc3nnnn3-c3ccccc3)cn12	-10.1%	3.3	?	-9.7
Cn1c(=O)c2c(ncn2CC(=O)Nc2nccs2)n(C)c1=O	5.2%	3.7	4.1%[46.1 µM]	1.6
S=C(NCc1ccc2c(c1)OCO2)Nc1ccc(-c2nc3ccccc3[nH]2)cc1	-11.8%	32.2*	?	61.5*
Fc1ccc(C(NCCc2ccc(Cl)cc2)c2nnc(-c3ccccc3)o2)c(Cl)c1 (centres undefined)	10.0%[46.1 µM]	.	-23.9%[46.1 µM]	.
Cc1cc(C)n(-c2ccc(C(=O)Nc3ccc(C)c(S(=O)(=O)N4CCOCC4)c3)cc2)n1	?	10.0	10µM*	7.9
COc1cc(NC(=O)c2ccc(C(=O)Nc3cc(OC)c(Cl)cc3OC)cc2)c(OC)cc1Cl	4.4%[46.1 µM]	.	.	.
Cc1ccc(OCCn2c(CNc3cccc(C)c3)nc3ccccc32)cc1	0.7%[46.1 µM]	.	-1.7%[46.1 µM]	.
SMILES	LASV entry inh	CHX counter	MARV entry inh	Shiga toxin inh
O=C1CN(C(=O)c2ccc(Cl)c(S(=O)(=O)N3CCc4ccccc43)c2)c2ccccc2N1	?	-4.6	3.55µM*	-5.0
Cc1ccccc1OCCNc1ccc(C(F)(F)F)cc1[N+](=O)[O-]	-0.7%	20.4*	-24.0%	49.3
O=C(CNC(=O)c1cccc(F)c1)N/N=C/C=C/c1ccccc1	-6.3%	4.9	6.2%	34.1
CC(C)(C)NC(=O)c1nc2ccccc2s1	7.0%	20.5*	?	46.6*
COc1cc2c(cc1OC)-c1cc(Nc3ccccc3)nc(=O)n1CC2	-26.1%	-3.6	-2.0%	0.9
Cc1ccc(CN2CC(C(=O)N3CC(C)CC(C)C3)CC2=O)cc1 (centres undefined)	-16.8%	.	-0.3%[46.1 µM]	.
CCOC(=O)c1sc(=NC(=O)c2cccs2)n(C)c1C	-9.2%	48.4*	?	95.9*
COc1cccc(C(=O)NC2=NCCS2)c1OC	23.0%	30.7*	?	63.4*
CC1=CSC2=NC(=O)/C(=C/c3cccc(OC(=O)c4ccco4)c3)C(=N)N12	-6.7%	10.7	?	33.9*
